Laboratory results taken from PubChem BioAssay (NCI).
“And” between values parts separate entries of the source, which are not always exact repeats. Identical values can stand only once. This is part of a sample that, as a whole, favours compounds with a hit. Of some 79,000 tested, about 15% had one in any assay. The source made the active and inactive calls. Rule as the data show it: active = growth inhibition above about 70%; inactive = the rest.

Experiments:
[1] = NCI Yeast Anticancer Drug Screen. Data for the rad52 strain (AID 147);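 also: 0% = growth of vehicle-treated control cultures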; details: S. cerevisiae rad52 mutant growth inhibition, stronger effect = higher value
How it was run: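 Yeast strain carrying a DNA damage repair alteration was exposed to test compounds. Growth inhibition was measured relative to vehicle-treated controls.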

[2] = NCI Yeast Anticancer Drug Screen. Data for the wt1 strain (AID 149);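 also: 0% = growth of vehicle-treated wt1 cultures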; details: S. cerevisiae wt1 strain (SPY 50644) growth inhibition, stronger effect = higher value
How it was run: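 Measured: growth of wt1 yeast under compound versus vehicle treatment, reported as inhibition.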

[3] = NCI Yeast Anticancer Drug Screen. Data for the rad50EPP+ strain (AID 151);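 also: 0% = growth of vehicle-treated control cultures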; details: S. cerevisiae rad50 mutant strain, stronger effect = higher value
How it was run: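 Yeast strain carrying rad50 alteration (rad50EPP+) exposed to compounds; growth inhibition measured relative to vehicle-treated controls.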

[4] = NCI Yeast Anticancer Drug Screen. Data for the rad50 strain (AID 155);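 also: 0% = growth of vehicle-only cultures of the same strain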; details: S. cerevisiae rad50 strain growth inhibition, stronger effect = higher value
How it was run: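 Growth of the mutant yeast was measured after compound exposure and referenced to vehicle-treated cultures.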

[5] = NCI Yeast Anticancer Drug Screen. Data for the mec2-1 strain (AID 157); details: S. cerevisiae mec2-1 strain, stronger effect = higher value
How it was run: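 mec2-1 yeast strain, carrying an alteration in DNA damage repair or cell cycle control, was exposed to compounds; growth inhibition was measured relative to vehicle-treated controls.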

[6] = NCI Yeast Anticancer Drug Screen. Data for the rad14 strain (AID 159);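 also: 0% = growth of vehicle-treated control cultures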; details: S. cerevisiae rad14 strain growth inhibition, stronger effect = higher value
How it was run: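 Here, inhibition of yeast growth was measured after compound exposure, using a strain with a genetic defect in DNA damage repair and vehicle-treated cultures as the reference.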

[7] = NCI Yeast Anticancer Drug Screen. Data for the CLN2oe strain (AID 163);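 also: 0% = growth of vehicle-only control cultures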; details: S. cerevisiae CLN2oe strain, stronger effect = higher value
How it was run: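 Yeast cells carrying a defined cell-cycle control alteration were exposed to test compounds. Growth inhibition was scored against vehicle-treated control cultures.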

[8] = NCI Yeast Anticancer Drug Screen. Data for the cln2 rad14 strain (AID 165);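 also: 0% = growth equal to vehicle treated cultures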; details: S. cerevisiae cln2 rad14 strain, stronger effect = higher value
How it was run: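 Yeast carrying cln2 and rad14 alterations (cell cycle control and DNA damage repair) were exposed to compounds. Growth inhibition was measured against vehicle-treated controls.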

[9] = NCI Yeast Anticancer Drug Screen. Data for the bub3 strain (AID 167); details: S. cerevisiae bub3 mutant strain, stronger effect = higher value
How it was run: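 Whole-cell yeast assay. The mutant strain was incubated with compounds, and growth inhibition was determined by comparison with vehicle-treated cells.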

[10] = NCI Yeast Anticancer Drug Screen. Data for the wt2 strain (AID 169);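 also: 0% = growth of vehicle-treated yeast cultures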; details: S. cerevisiae wt2 strain growth inhibition, stronger effect = higher value
How it was run: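 Yeast cells were exposed to test compounds, and growth inhibition was measured relative to vehicle-treated controls.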

[11] = NCI Yeast Anticancer Drug Screen. Data for the mlh1 strain (AID 171);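 also: 0% = growth of vehicle-treated control cultures of the same strain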; details: S. cerevisiae mlh1 strain growth inhibition, stronger effect = higher value
How it was run: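 Yeast carrying a defined genetic alteration in DNA damage repair or cell cycle control were exposed to test compounds. Growth inhibition was measured relative to vehicle-treated controls.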

[12] = NCI Yeast Anticancer Drug Screen. Data for the sgs1 strain (AID 173);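 also: 0% = growth of vehicle-only control cultures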; details: S. cerevisiae sgs1 mutant, stronger effect = higher value
How it was run: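 Yeast mutant strains carrying defined defects in DNA damage repair or cell cycle control were exposed to test compounds. Growth inhibition was scored against vehicle-treated controls.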

[13] = NCI Yeast Anticancer Drug Screen. Data for the mlh1 rad18 strain (AID 175); details: S. cerevisiae mlh1 rad18 strain growth inhibition, stronger effect = higher value
How it was run: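 Growth inhibition of the yeast strain was measured after compound exposure and expressed relative to vehicle-treated controls. The strain carries defined defects in DNA damage repair.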

[14] = NCI Yeast Anticancer Drug Screen. Data for the rad18 strain (AID 177); details: S. cerevisiae rad18 mutant growth inhibition, stronger effect = higher value
How it was run: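 Yeast carrying a defined DNA damage repair alteration were exposed to compounds. Growth inhibition was expressed relative to vehicle-treated controls.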

[15] = NCI Yeast Anticancer Drug Screen. Data for the sgs1 mgt1 strain (AID 161);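 also: 0% = growth of cultures given vehicle only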; details: S. cerevisiae sgs1 mgt1 strain, stronger effect = higher value
How it was run: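 This yeast growth screen uses a strain with defined DNA-repair lesions; compound-treated growth is compared with vehicle-treated growth.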

[16] = at 5.0 µM (retest, dose inferred, filed as 0.5)
[17] = at 50.0 µM (retest, dose inferred, filed as 5.0)

Measured: growth inhibition

COc1ccc(/C(C#N)=C/c2ccc(OC)c(OC)c2)cc1
active: [4]; [17] 83% | [5]; [17] 92% | [9]; [17] 75% | [13]; [17] 81%
inactive: [1]; at 1.2 µM 10% | [1]; at 3.7 µM -6% | [1]; at 11.0 µM -1% | [1]; at 33.0 µM -13% | [1]; at 100.0 µM 21% | [2]; at 1.2 µM -37% | [2]; at 3.7 µM -21% | [2]; at 11.0 µM -22% | [2]; at 33.0 µM -23% | [2]; at 100.0 µM 0% | [3]; at 1.2 µM -17% | [3]; at 3.7 µM 0% | [3]; at 11.0 µM 8% | [3]; at 33.0 µM 60% | [3]; at 100.0 µM 54% | [4]; at 1.2 µM 2% | [4]; at 3.7 µM -4% | [4]; [16] 46% | [4]; at 11.0 µM -12% | [4]; at 33.0 µM 6% | [4]; at 50.0 µM 15.1% and 51.5% | [4]; at 100.0 µM 14% | [5]; at 1.2 µM -11% | [5]; at 3.7 µM -7% | [5]; [16] 56% | [5]; at 11.0 µM -21% | [5]; at 33.0 µM -10% | [5]; at 50.0 µM 43.8% and 38% | [5]; at 100.0 µM 18% | [6]; at 1.2 µM -17% | [6]; at 3.7 µM -29% | [6]; at 11.0 µM -27% | [6]; at 33.0 µM -13% | [6]; at 100.0 µM 32% | [7]; at 1.2 µM 13% | [7]; at 3.7 µM 9% | [7]; at 11.0 µM -2% | [7]; at 33.0 µM 0% | [7]; at 100.0 µM -5% | [8]; [16] 55% | [8]; [17] 60% | [8]; at 50.0 µM 7.8% | [9]; at 1.2 µM -5% | [9]; at 3.7 µM -3% | [9]; [16] 10% | [9]; at 11.0 µM 2% | [9]; at 33.0 µM 9% | [9]; at 50.0 µM 50.2% | [9]; at 100.0 µM 51% | [10]; at 1.2 µM -49% | [10]; at 3.7 µM -35% | [10]; at 11.0 µM -21% | [10]; at 33.0 µM -5% | [10]; at 100.0 µM 21% | [11]; at 1.2 µM -8% | [11]; at 3.7 µM 2% | [11]; at 11.0 µM 10% | [11]; at 33.0 µM 28% | [11]; at 100.0 µM 40% | [12]; at 1.2 µM -8% | [12]; at 3.7 µM -13% | [12]; at 11.0 µM -20% | [12]; at 33.0 µM 2% | [12]; at 100.0 µM 16% | [13]; [16] 30% | [13]; at 50.0 µM 26.1% and 58.4% | [14]; at 1.2 µM -13% | [14]; at 3.7 µM -17% | [14]; at 11.0 µM -13% | [14]; at 33.0 µM 0% | [14]; at 100.0 µM 13%

C/C=C/[P+](c1ccccc1)(c1ccccc1)c1ccccc1
active: [1]; at 11.0 µM 70% | [1]; at 33.0 µM 83% | [1]; at 100.0 µM 92% | [2]; at 100.0 µM 86% | [4]; at 11.0 µM 72% | [4]; at 33.0 µM 86% | [4]; [17] 78% | [4]; at 50.0 µM 81.2% | [4]; at 100.0 µM 95% | [5]; at 50.0 µM 83.3% | [5]; at 100.0 µM 91% | [6]; at 100.0 µM 97% | [15]; [17] 73% | [15]; at 50.0 µM 78.3% | [9]; [17] 86% | [9]; at 50.0 µM 78.6% | [9]; at 100.0 µM 90% | [10]; at 100.0 µM 87% | [11]; at 100.0 µM 92% | [12]; at 100.0 µM 89% | [13]; at 50.0 µM 87.8% | [14]; at 33.0 µM 90% | [14]; at 100.0 µM 94%
inactive: [1]; at 1.2 µM 49% | [1]; at 3.7 µM 62% | [2]; at 1.2 µM 31% | [2]; at 3.7 µM 42% | [2]; at 11.0 µM 54% | [2]; at 33.0 µM 61% | [3]; at 1.2 µM 13% | [3]; at 3.7 µM 2% | [3]; at 11.0 µM -4% | [3]; at 33.0 µM 0% | [3]; at 100.0 µM 16% | [4]; at 1.2 µM 50% | [4]; at 3.7 µM 67% | [4]; [16] 48% | [5]; at 1.2 µM 21% | [5]; at 3.7 µM 44% | [5]; [16] 33% | [5]; at 11.0 µM 54% | [5]; at 33.0 µM 64% | [5]; [17] 63% | [6]; at 1.2 µM 30% | [6]; at 3.7 µM 27% | [6]; at 11.0 µM 28% | [6]; at 33.0 µM 63% | [15]; [16] 20% | [8]; [16] 9% | [8]; [17] 16% | [8]; at 50.0 µM 52.6% | [9]; at 1.2 µM 15% | [9]; at 3.7 µM 29% | [9]; [16] 25% | [9]; at 11.0 µM 49% | [9]; at 33.0 µM 67% | [10]; at 1.2 µM -1% | [10]; at 3.7 µM 12% | [10]; at 11.0 µM 18% | [10]; at 33.0 µM 47% | [11]; at 1.2 µM 30% | [11]; at 3.7 µM 43% | [11]; at 11.0 µM 63% | [11]; at 33.0 µM 68% | [12]; at 1.2 µM 19% | [12]; at 3.7 µM 31% | [12]; at 11.0 µM 55% | [12]; at 33.0 µM 61% | [13]; [16] 33% | [13]; [17] 63% | [14]; at 1.2 µM 58% | [14]; at 3.7 µM 67% | [14]; at 11.0 µM 68%

CCCCCCCCCCCCCC(=O)OC(C)CCC1CCCO1 (stereo not drawn)
inactive: [1]; at 1.2 µM -2% | [1]; at 3.7 µM 0% | [1]; at 11.0 µM 2% | [1]; at 33.0 µM 1% | [1]; at 100.0 µM -8% | [2]; at 1.2 µM -3% | [2]; at 3.7 µM -2% | [2]; at 11.0 µM -1% | [2]; at 33.0 µM -1% | [2]; at 100.0 µM -3% | [3]; at 1.2 µM 2% | [3]; at 3.7 µM 2% | [3]; at 11.0 µM -2% | [3]; at 33.0 µM -4% | [3]; at 100.0 µM -6% | [4]; at 1.2 µM 1% | [4]; at 3.7 µM 0% | [4]; [16] 3% | [4]; at 11.0 µM 0% | [4]; at 33.0 µM -7% | [4]; [17] 15% | [4]; at 50.0 µM 19.4% | [4]; at 100.0 µM -4% | [5]; at 1.2 µM 0% | [5]; at 3.7 µM -1% | [5]; [16] 13% | [5]; at 11.0 µM -6% | [5]; at 33.0 µM 1% | [5]; [17] 5% | [5]; at 50.0 µM 23.5% | [5]; at 100.0 µM -1% | [6]; at 1.2 µM -2% | [6]; at 3.7 µM -6% | [6]; at 11.0 µM 0% | [6]; at 33.0 µM 3% | [6]; at 100.0 µM -4% | [7]; at 1.2 µM 1% | [7]; at 3.7 µM 2% | [7]; at 11.0 µM 2% | [7]; at 33.0 µM 4% | [7]; at 100.0 µM 14% | [8]; [17] 39% | [8]; at 50.0 µM 37.1% | [9]; at 1.2 µM 1% | [9]; at 3.7 µM -1% | [9]; [16] 31% | [9]; at 11.0 µM -1% | [9]; at 33.0 µM -1% | [9]; [17] 1% | [9]; at 50.0 µM 34.6% | [9]; at 100.0 µM -1% | [10]; at 1.2 µM -3% | [10]; at 3.7 µM -3% | [10]; at 11.0 µM -2% | [10]; at 33.0 µM -3% | [10]; at 100.0 µM -6% | [11]; at 1.2 µM -1% | [11]; at 3.7 µM 3% | [11]; at 11.0 µM 2% | [11]; at 33.0 µM 3% | [11]; at 100.0 µM 4% | [12]; at 1.2 µM -1% | [12]; at 3.7 µM 1% | [12]; at 11.0 µM 1% | [12]; at 33.0 µM 3% | [12]; at 100.0 µM 1% | [13]; [16] -2% | [13]; [17] 37% | [13]; at 50.0 µM 20.8%
active: [8]; [16] 81%
